# Mcl1-Noxa inh = Mcl-1/Noxa interaction inhibition; TR-FRET Mcl-1/Noxa peptide binding, 2 h; Q07820; inhibition, % at 21.7 µM; 1.5% of 220,000 active; AID 1022;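 active = compounds that cut the protein-peptide binding signal by more than 50% relative to plate controls in a single-dose test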;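 note: His-tagged Mcl-1 with rhodamine Noxa BH3 peptide and terbium anti-His antibody; 0% = Mcl-1 plus Noxa peptide wells and 100% = peptide-only wells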
# Mcl1 Bid PPI = disrupts binding of human Mcl-1 to Bid peptide. AID 1021. inhibition, % at 21.7 µM. Q07820. TR-FRET Mcl-1/Bid-Dy647 peptide binding, 1536-well. 0.97% of 220,000 active;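 active = compounds that cut the binding signal by more than half at the single screening dose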;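 note: His-tagged Mcl-1 with europium anti-His antibody binding Bid BH3 peptide; 0% = Mcl-1 plus peptide wells and 100% = peptide-only wells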
# Bim-Mcl-1 = disrupts Bim peptide binding to human Mcl-1. Bead-based flow cytometry, Bim peptide-Mcl-1 binding. Q07820. 0.1% of 190,000 active. inhibition, % at 10 µM. AID 1009; in the data active = inhibition above about 40%;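 note: 0% = no compound tracer wells and 100% = peptide blocker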
# Bcl-xL primary = blocks human Bcl-xL binding to Bim BH3 peptide; GST-Bcl-xL / FITC-Bim BH3 peptide fluorescence polarization; inhibition, % at 10.9 µM; AID 2129; Q07817; 0.7% of 320,000 active;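 active = inhibition above the mean of all tested compounds plus 3 SD, cutoff set per campaign, cut at about 30% in these data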;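 note: 0% = DMSO wells and 100% = unlabeled Bim-BH3 peptide competitor; inhibitors lower millipolarization by displacing the labeled peptide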
# GLD-1 TGE inh = GLD-1-TGE RNA interaction inhibition (C. elegans). Q17339. inhibition, % at 5.96 µM. purified GLD-1 + fluorescein TGE RNA, fluorescence polarization. 0.44% of 320,000 active. AID 2280;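 active = percent inhibition above a per-plate cutoff, the plate mean of test compounds plus 3 SD, cut at about 30% in these data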;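 note: 0% = DMSO wells with GLD-1 and probe and 100% = wells lacking GLD-1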
# Target sequence (Q17339 whole entry, looked up): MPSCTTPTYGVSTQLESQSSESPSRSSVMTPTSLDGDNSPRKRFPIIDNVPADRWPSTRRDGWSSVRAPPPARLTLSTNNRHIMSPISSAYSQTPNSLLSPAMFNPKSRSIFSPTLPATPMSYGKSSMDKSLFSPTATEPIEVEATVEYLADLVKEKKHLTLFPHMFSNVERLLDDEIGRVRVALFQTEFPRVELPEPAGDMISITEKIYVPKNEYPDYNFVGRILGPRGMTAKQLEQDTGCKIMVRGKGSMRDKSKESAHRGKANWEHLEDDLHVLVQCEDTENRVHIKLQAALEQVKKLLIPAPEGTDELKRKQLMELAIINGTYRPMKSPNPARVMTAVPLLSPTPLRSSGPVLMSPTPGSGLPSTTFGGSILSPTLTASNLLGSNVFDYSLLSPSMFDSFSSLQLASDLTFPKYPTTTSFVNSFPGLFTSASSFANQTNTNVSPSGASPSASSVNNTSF
# MCL1-BIM inh = disrupts human MCL1 binding to BIM-BH3 peptide | AID 2057 | inhibition, % at 10.9 µM | GST-MCL1 / FITC-Bim-BH3 fluorescence polarization | Q07820 | 0.68% of 320,000 active;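 active = inhibition above the mean inhibition of all tested compounds plus 3 SD, set per campaign, cut at about 40% in these data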;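 note: 0% = DMSO wells and 100% = unlabeled Bim-BH3 peptide control; higher means more loss of mP so more displacement of Bim peptide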
# Bcl-xL conf = counter-screen for MCL1 inhibitors: confirmation of human Bcl-xL inhibitors. shares compounds with MCL1-BIM inh. GST-Bcl-xL / FITC-Bim BH3 peptide FP binding. inhibition, % at 10.9 µM. 54% of 1,700 active. AID 2166;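 active = inhibition above a cutoff equal to the mean inhibition of all tested compounds plus 3 SD, cut at about 30% in these data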;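 note: 0% = DMSO wells and 100% = unlabeled Bim BH3 control peptide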
# MCL1 inh confirm = MCL1-BIM-BH3 interaction inhibition, confirmation; shares compounds with MCL1-BIM inh; GST-MCL1 / FITC-Bim-BH3 fluorescence polarization; inhibition, % at 10.9 µM; 61% of 1,700 active;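 active = inhibition above the average of all tested compounds plus 3 SD, cut at about 40% in these data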;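 note: 0% = DMSO wells and 100% = unlabeled Bim-BH3 control peptide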
# Active calls of the source: *; · = not tested or not shown; + = active, no number. The list is not random: actives were taken first. Their share in the collection is about 2.3%.
SMILES,Mcl1-Noxa inh,Mcl1 Bid PPI,Bim-Mcl-1,Bcl-xL primary,GLD-1 TGE inh,MCL1-BIM inh,Bcl-xL conf,MCL1 inh confirm
N#Cc1c(N)sc(=S)c2c1CCCC2,29,-8,1,142*,102*,160*,62*,92*
NS(=O)(=O)c1ccc(CCNC(=O)c2cc(-c3ccccn3)nc3ccc(Br)cc23)cc1,22,-36,5,-1,6,5,·,·
Cc1nn(-c2ccccc2)nc1C(=O)OCC(=O)N1CCC(C)CC1,·,·,·,-1,-4,2,·,·
COC(=O)Cc1cc(=O)n2c(nc3ccccc32)[nH]1,·,·,·,6,3,-4,·,·
COc1c(O)cccc1[C@H](O)C1CCN(CCc2ccc(F)cc2)CC1,·,·,·,50*,66*,56*,56*,60*
CCN(CC)c1ccc2c(-c3ccc(S(=O)(=O)O)cc3S(=O)(=O)[O-])c3ccc(=[N+](CC)CC)cc-3oc2c1,·,·,·,+,155*,+,+,+
COc1c(C)cccc1C(=O)NCc1ccc2c(c1)OCO2,·,·,·,2,4,2,·,·
O=C(c1nc2ccc(Cl)cn2c1CN1CCCC1)N1CCc2ccccc2C1,·,·,·,57*,37*,67*,63*,87*
CCCC(=O)C1=C(O)C(C(=O)OC)C(C)(C)CC1=Nc1ccc(N)cc1 (stereo not drawn),27,-29,0,4,3,0,·,·
O=C(NC1CC1)c1nc(Cn2cc([N+](=O)[O-])cn2)no1,·,·,·,4,-1,6,·,·
Cn1c(=O)c2[nH]c(-c3ccccc3Cl)c(O)c2n(C)c1=O,17,-8,-6,115*,152*,134*,49*,77*
C=CCn1c(=O)[nH]c2nc3cc(N=CN(C)C)c(C)cc3nc2c1=O,-174,-13,·,+,181*,+,186*,+
On1ccccc1=S,·,·,·,1,0,68*,2,2
N#CC1=C(N)Oc2cc(N)ccc2C1c1ccc(F)cc1F (stereo not drawn),·,·,·,55*,4,54*,23,23
CCOc1ccccc1OCCC(=O)OCC(=O)Nc1c(C)cc(C)cc1C,·,·,·,-12,0,-22,·,·
COc1ccc(/C=N/NC(=O)c2nn(-c3ccccc3)c(=O)c3c(N)scc23)cc1,55*,-36,-1,25,5,41*,12,2
CC1(O)C(=O)C=C2C=C(c3ccsc3)OC=C2C1=O (stereo not drawn),·,·,·,25,11,52*,33*,73*
CCN(CC)c1ccc2c(c1)CCCN2,69*,-55,14,105*,90*,128*,28,19
Clc1ccc(OCCCNCc2ccccc2)c(Br)c1,21,70*,-5,-4,-1,-5,·,·
CC(=O)NS(=O)(=O)c1ccc(NC(=O)CSc2ccccc2)cc1,9,2,·,3,-1,3,·,·
c1cc(CNc2ccc3c(c2)OCO3)ccn1,24,-51,-4,86*,27,85*,64*,81*
COc1ccccc1NC(=O)CSc1sc2c(O)cc(=O)[nH]c2c1C#N,·,·,·,18,1,45*,16,27
CCCCNC(=O)[C@H]1N2C(=O)c3c(ccc(OC)c3OC)C2SC1(C)C (stereo partly drawn),·,·,·,5,7,11,·,·
O=C(O)Cc1ccc(N=Nc2c(O)c(C(=O)O)cc3ccccc23)cc1,23,-2,·,26,6,43*,37*,70*
CCNc1ccc2noc3c2c1C(=O)c1ccccc1-3,-239,88*,2,175*,192*,+,184*,+
